# From PubChem
# PrP 5UTR inh: inhibition of PrP 5' UTR reporter expression; cell-based PrP 5' UTR mRNA reporter, plate reader; inhibition, % (no concentration beside the values); 340,000 compounds, 0.35% hits; AID 488862; in the data active = inhibition above about 52%
# PrPC surface inh: inhibitors of human cell surface prion protein PrPC. inhibition, % at 13.8 µM. 370,000 compounds, 0.43% hits. TR-FRET read-out. P04156; in the data active = inhibition above about 24%
# BJeLR viability: kills HRASV12-expressing BJeLR cells; BJeLR (HRASV12) viability, CellTiter-Glo ATP luminescence, 48 h; 300,000 compounds, 0.17% hits; inhibition, % (test concentration not listed); in the data active = inhibition above about 50%
# PfHsp40 rescue: rescue of PfHsp40-mediated yeast toxicity; S. cerevisiae expressing PfHsp40, growth rescue, ATP luminescence; growth rescue, % at 12.5 µM; 340,000 compounds, 0.68% hits; AID 504582; in the data active = growth rescue above about 28%, passing the limit was not always enough;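 also: yeast W303a lacking pdr1 and pdr3 grown in galactose medium; growth measured after three days at 30 °C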
# Mtb FBA inh: inhibitors of M. tuberculosis fructose-bisphosphate aldolase | purified M. tuberculosis FBA, fluorescence read-out | inhibition, % at 1 µM | 360,000 compounds, 2.3% hits | AID 588726; in the data active = inhibition above about 27%
# Target sequence (P9WQA3 whole entry, looked up): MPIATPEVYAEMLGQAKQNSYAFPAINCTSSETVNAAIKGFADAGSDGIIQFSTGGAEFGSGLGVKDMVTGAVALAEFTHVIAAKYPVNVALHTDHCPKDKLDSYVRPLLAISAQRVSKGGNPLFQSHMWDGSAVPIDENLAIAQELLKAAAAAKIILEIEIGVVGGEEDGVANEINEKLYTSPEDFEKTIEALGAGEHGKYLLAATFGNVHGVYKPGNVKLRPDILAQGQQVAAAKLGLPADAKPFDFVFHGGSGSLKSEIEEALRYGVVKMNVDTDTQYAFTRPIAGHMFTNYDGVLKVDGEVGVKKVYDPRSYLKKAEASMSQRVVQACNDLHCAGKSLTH
# GDH-TPI inh: counter-screen for M. tuberculosis FBA inhibitors: GDH-TPI coupled enzymes; GDH-TPI coupled enzyme counterscreen, NADH absorbance; inhibition, % at 4.8 µM; 360,000 compounds, 1.2% hits; AID 588335; in the data active = inhibition above about 30%
# Numbers stand for hits; . = inactive; / = no result shown; + = active, no number. Only some compounds are listed: those with a hit (about 4.5% of all), similar ones and a draw of the others.
SMILES,PrP 5UTR inh,PrPC surface inh,BJeLR viability,PfHsp40 rescue,Mtb FBA inh,GDH-TPI inh
CC(C)(C)C(=O)C(Cc1ccccc1Cl)n1cncn1 (centres undefined),.,.,.,.,.,.
Cn1c(/C(C#N)=C/c2cccc(O)c2)nc2ccccc21,.,.,.,.,.,.
CCNC(=S)NNC(=O)CSc1nnc(-c2ccccc2)n1-c1ccc(Cl)cc1,/,.,/,/,/,/
CC(=O)c1cc(-c2ccccc2S(=O)(=O)NC(C)(C)C)c(=O)n2c1CCC2,/,.,/,/,/,/
CCOc1cc(C(=S)N2CCOCC2)ccc1OC(=O)/C=C/c1ccc(OC)c(OC)c1,.,.,.,.,.,37
N#Cc1c(C(F)(F)F)cc(=O)[nH]c1SCC(=O)O,.,.,.,.,.,.
Cc1c(NS(=O)(=O)c2ccc([N+](=O)[O-])cc2)c(=O)n(-c2ccccc2)n1C,.,.,.,.,.,.
COc1ccc(C(=O)NCCCn2ccnc2)cc1[N+](=O)[O-],.,.,.,.,.,32
COc1cc2c(C#N)c(N3CCCCC3)nc(N)c2c(N)n1,.,.,.,.,.,.
O=C(COc1ccc2c3c(c(=O)oc2c1)CCC3)NCc1ccncc1,.,.,.,.,.,.
COc1cc(/C=N/NC(=O)/C(=C/c2ccccc2)CCO)ccc1O,.,.,.,.,.,39
CCOC(=O)C1=C(C)NC(C)=C(C(=O)OCC)C1c1cccc([N+](=O)[O-])c1,/,.,/,/,.,.
CC1=CC(=O)C=C(C)C1=NOc1ccccc1[N+](=O)[O-],.,.,51,.,.,.
C=CCNC(=O)N1CCC(c2nc3ccc(Cl)cc3[nH]2)CC1,/,.,/,/,/,/
C/C(=N\NC(=S)NC1CCCCC1)c1c(F)cccc1F,.,.,.,45.1,.,.
O=c1/c(=C/c2ccco2)sc2n1CN(c1ccccc1)CN=2,.,.,.,.,.,31.7
CN(C(=O)c1cc2c(=O)n3ccccc3nc2n1C)C1CCCCC1,.,.,.,.,+,.
COc1cc(OC)cc(-c2c(C#Cc3ccsc3)c3cc(-c4ccc(OC)nc4)ccc3n2C)c1,.,.,/,.,.,44.2
CCN(CC)c1ccc(/C=N/NC(=O)c2cccc(S(=O)(=O)Nc3ccccc3OC)c2)cc1,.,.,.,.,.,.
O=C(NC1CCCc2ccccc21)N[C@@H](Cc1ccccc1)C(=O)O (some centres undefined),.,.,.,.,.,.
c1ccc(-c2c3ccccc3nc3[nH]c4ccccc4c23)cc1,.,/,.,.,31.4,.
COC(=O)c1ccc(Oc2c(C(F)(F)F)oc3c(CN4CCN(C)CC4)c(O)ccc3c2=O)cc1,.,.,.,.,.,.
C=C(C)C1Cc2cc3ccc(=O)oc3cc2O1 (centres undefined),.,.,.,.,185,.
CC1(C)CC(=O)C(C(=O)Cc2ccccc2[N+](=O)[O-])C(=O)C1,.,.,.,29,.,.
COP(=O)(OC)c1nc(-c2ccc(C)cc2)oc1N1CCCCC1,.,.,.,.,+,.
SMILES,PrP 5UTR inh,PrPC surface inh,BJeLR viability,PfHsp40 rescue,Mtb FBA inh,GDH-TPI inh
COc1ccc(NC(=O)c2[nH]c(C)c(C(C)=O)c2C)cc1,.,.,.,.,.,.
O=c1cc(-c2ccc(O)cc2)oc2c(-c3c(O)cc(O)c4c(=O)cc(-c5ccc(O)cc5)oc34)c(O)cc(O)c12,.,.,/,.,.,35.3
CCc1cccc(C)c1NC(=O)CCCSc1nc2ccccc2s1,.,.,.,.,.,.
O=C(CSc1ccc(-c2ccccn2)nn1)NC1CCCCC1,.,.,.,320,.,.
CC(=O)Nc1c(OC(C)=O)ccc2c(C)cc(=O)oc12,.,.,.,.,+,.
COc1ccc(/C=N/NC(=O)c2[nH]c(C)c(C(=O)N/N=C/c3ccc(OC)cc3)c2C)cc1,.,.,.,.,.,100
O=c1c(Cl)c(Cl)cnn1Cc1nnc(-c2ccc(Cl)cc2)o1,.,.,.,236,.,.
CCOC(=O)c1nn(-c2ccccc2)c(C(=O)OCC)c1N,.,.,.,.,+,.
CCc1ccc(NC(=O)CSc2ccc(-c3ccccn3)nn2)cc1,.,.,.,305,.,.
N#CC(Cc1cccs1)c1nc2ccccc2[nH]1 (centres undefined),/,.,/,/,.,.
Cc1cccc(Nc2nnc(-c3ccc(C(=O)N4C[C@H]5C[C@H](C4)c4cccc(=O)n4C5)cc3)c3ccccc23)c1,.,.,.,84.4,.,.
CCn1cc(/C=C(\NC(=O)c2ccccc2F)C(=O)N2CCCC2)c2ccccc21,.,/,.,.,.,32
O=C(Nc1ccc(C(=O)O)cc1)/C(=C\c1ccco1)NC(=O)c1ccc(Br)o1,.,.,.,.,.,.
COC(=O)[C@]12C[C@H](CC(=O)NCCCN3CCCC3=O)C(=O)N(Cc3ccc(Cl)cc3Cl)C1=C[C@H](C(C)(C)C)O[C@@H]2C,/,.,/,/,/,/
Clc1ccc(C2=CC(c3ccco3)n3ncnc3N2)cc1 (centres undefined),.,.,.,.,38,.
COc1ccccc1Nc1nc(NCCO)nc(N)c1[N+](=O)[O-],/,.,.,/,.,.
CCn1cc(/C=C(\NC(=O)c2ccccc2Cl)C(=O)N2CCN(C)CC2)c2ccccc21,.,.,.,.,.,39
COCCCNC(=O)C[C@H]1C[C@@]2(C(=O)OC)C(=C[C@H](C(C)(C)C)O[C@@H]2C)N(Cc2cccc3ccccc23)C1=O,/,.,/,/,/,/
CCCC(=O)Nc1ccc2c(c1)C(=O)N(C)[C@H]1CC[C@@H](CC(=O)OC)O[C@@H]1CO2,/,.,/,/,/,/
O=C(CCS(=O)(=O)c1ccccc1)Nc1ccc(F)cc1F,/,.,/,/,/,/
CCN(CC)c1ccc(/C=N/NC(=O)c2ccc3nc[nH]c3c2)c(O)c1,.,/,53,.,.,.
CC(C)(C)c1ccc(S(=O)(=O)N2CCCC(C(=O)NCc3ccco3)C2)cc1 (centres undefined),/,.,/,/,/,/
Cn1c(=O)c2cc(NC(=O)Cc3cccnc3)ccc2n1-c1ccc2ccccc2c1,/,.,/,/,.,.
COc1ccc2oc(C(=O)OCC(=O)N(C)CC(=O)Nc3ccc(C)cc3)c(C)c2c1,.,.,.,.,.,.
C=C(C)Cn1c2ccc(NC(=O)NCC)cc2c(=O)n1C,/,.,/,/,+,.
SMILES,PrP 5UTR inh,PrPC surface inh,BJeLR viability,PfHsp40 rescue,Mtb FBA inh,GDH-TPI inh
Cc1nc2cc(C(=O)N3CCN(C(=O)C(Cl)Cl)CC3)ccc2n1C1CCCC1,/,.,/,/,/,/
COc1ccc(NC(=O)Nc2ccon2)c(OC)c1,.,.,.,.,.,.
Cc1ccc(NC(=S)NNC(=O)CSc2nnc(-c3ccc(C)cc3)n2C2CCCCC2)cc1,/,.,/,/,/,/
O=C(OC12CCCN(C1)/C(=C/c1ccncc1)C2)c1cccc(F)c1 (centres undefined),/,.,/,/,/,/
O=C(c1cc(Cl)cc(Cl)c1)N1CC[C@H]2[C@H](CCCN2Cc2ccc(F)cc2)C1,/,.,/,/,/,/
Oc1ccc2ccccc2c1CN1CCOCC1,.,.,.,.,.,.
